The structures appear in SMILES notation. Compounds without any hit were thinned out: in the full panel of roughly 83,000, 20% have a hit.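 Negative percent growth values reflect cell death: -40 means 40% of the cells present at the start died, and -100 means all died.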 Values without a mark were called inactive. The source made the active and inactive calls. Rule for the calls: active = growth percent below 10; inactive = the rest.

Test systems include NCI-H23 lung; NCI-H226 lung; HOP-62 NSCLC; NCI-H460 lung; HOP-92 NSCLC; NCI-H522 lung; A549/ATCC NSCLC; 786-0 renal; COLO 205 colon; DU-145 prostate; K-562 leukemia; MALME-3M melanoma; MDA-MB-231 breast; RXF 393 renal; SF-268 CNS; SF-295 CNS; SF-539 CNS; UACC-257 melanoma; M14 melanoma; NCI-H322M lung.
Common to all, as to assay: NCI-60 one-dose screen, 48 h (100 = growth as untreated, 0 = no growth, -100 = all killed)
What all share (settings): 10 µM unless noted

For `Cc1cccc(NC(=O)CSc2nc3ccc([N+](=O)[O-])cc3[nH]2)c1`, the growth was 69.7% in the assay on NCI-H23 lung; 71% in the assay on NCI-H226 lung; 115% in the assay with HOP-62 NSCLC; 84.7% in the assay on NCI-H460 lung; 21% in the assay on HOP-92 NSCLC; 61% with NCI-H522 lung. Moreover, the growth in the assay on A549/ATCC NSCLC was 82.7%; in the assay with 786-0 renal, 84.8%; with COLO 205 colon, 90.1%; in the assay on DU-145 prostate, 85%; in the assay with K-562 leukemia, 66.5%; in the assay with MALME-3M melanoma it was 62.2%. Also, the growth in the assay with MDA-MB-231 breast was 97.3%; in the assay with RXF 393 renal, 89%; with SF-268 CNS it was 87.8%; in the assay with SF-295 CNS it was 62.7%; in the assay on SF-539 CNS, 87.1%; in the assay on UACC-257 melanoma, 70.9%. Moreover, in the assay with M14 melanoma, the growth is 79.9%.

In the case of `CCOC(=O)c1c(C)nc2c(c1N)CC(=O)N2Cc1cc(OC)c(OC)c(OC)c1`, the growth in the assay with NCI-H23 lung is 39.7%; with NCI-H226 lung, 70.5%; in the assay with HOP-62 NSCLC, 32.5%; in the assay with NCI-H460 lung it was 17.6%; in the assay with HOP-92 NSCLC it was 62.6%; in the assay on NCI-H522 lung it was 33.2%. Further, the growth was 40.7% in the assay with A549/ATCC NSCLC; 66.2% in the assay on 786-0 renal; 20.4% in the assay on COLO 205 colon; 80.6% with DU-145 prostate; 14.6% in the assay on K-562 leukemia; 45% in the assay with MALME-3M melanoma. In addition, the growth is 55.3% in the assay on MDA-MB-231 breast; 73.2% in the assay with RXF 393 renal; 69.5% in the assay with SF-268 CNS; 39.5% with SF-295 CNS; 66.2% in the assay on SF-539 CNS; 53% in the assay on UACC-257 melanoma. The growth in the assay with M14 melanoma was 28.1%.

As to `N=C(N)SCc1cccc2c(CSC(=N)N)cccc12`, the growth in the assay on NCI-H23 lung is 99.2%; in the assay on NCI-H226 lung, 87.9%; with HOP-62 NSCLC, 95.1%; with NCI-H460 lung, 103%; in the assay with HOP-92 NSCLC it was 83.8%; with NCI-H522 lung, 104%. The growth was 96.6% in the assay on A549/ATCC NSCLC; 99.3% in the assay with 786-0 renal; 108% in the assay on COLO 205 colon; 107% in the assay on DU-145 prostate; 103% in the assay on K-562 leukemia; 102% with MALME-3M melanoma. Further, the growth is 98.6% with MDA-MB-231 breast; 113% with RXF 393 renal; 97.2% with SF-268 CNS; 113% in the assay with SF-295 CNS; 100% in the assay on SF-539 CNS; 95.9% in the assay with UACC-257 melanoma. For the same compound, the growth in the assay on M14 melanoma is 105%.

Take `N#Cc1nc2c(S(=O)(=O)c3ccccc3)c(N)n(Cc3cccnc3)c2nc1C#N`: the growth with NCI-H23 lung is 88.5%; with NCI-H226 lung it was 97.7%; in the assay with HOP-62 NSCLC it was -8.31% (active); with NCI-H460 lung, 113%; in the assay with HOP-92 NSCLC it was -14.8% (active); with NCI-H522 lung it was 46.8%. The growth in the assay on A549/ATCC NSCLC is 90.1%; with 786-0 renal, 106%; with COLO 205 colon, 92.3%; in the assay with DU-145 prostate it was 90.6%; in the assay on K-562 leukemia, 51.6%; with MALME-3M melanoma it was 78.1%. The growth in the assay with MDA-MB-231 breast was 84.7%; with RXF 393 renal, 59.7%; with SF-268 CNS, 52.2%; in the assay with SF-295 CNS it was 92.7%; in the assay with SF-539 CNS, 58.7%; in the assay with UACC-257 melanoma it was 80.3%. Moreover, the growth in the assay on M14 melanoma is 142%.

Regarding `C/C(=C(/c1ccc(Cl)cc1)c1ccc(OCCCN(C)C)cc1)c1ccc(Cl)cc1`, the growth in the assay with NCI-H23 lung is 91.2%; in the assay on NCI-H226 lung, 108%; in the assay with HOP-62 NSCLC, 115%; in the assay on NCI-H460 lung, 72.7%; with HOP-92 NSCLC, 74.4%; in the assay on NCI-H522 lung, 99.7%. For the same compound, the growth in the assay on A549/ATCC NSCLC is 68.1%; in the assay on 786-0 renal, 86.8%; in the assay on COLO 205 colon, 48.9%; in the assay on DU-145 prostate, 95.5%; in the assay on K-562 leukemia, 16.9%; in the assay with MALME-3M melanoma, 96.4%. Moreover, the growth with MDA-MB-231 breast was 99.2%; with RXF 393 renal it was 77.6%; in the assay on SF-268 CNS, 88.5%; in the assay on SF-295 CNS, 110%; with SF-539 CNS, 99%; with UACC-257 melanoma, 103%. Further, in the assay with M14 melanoma, the growth was 91.5%.

In the case of `COc1cc(Nc2ncccc2NC(=O)c2cn(Cc3cccc(Oc4ccccc4)c3)nn2)cc(OC)c1`, the growth was 83.8% with NCI-H23 lung; 83% with NCI-H226 lung; 85.5% in the assay on NCI-H322M lung; 102% in the assay with NCI-H460 lung; 98.4% in the assay with HOP-92 NSCLC; 81% in the assay on NCI-H522 lung. In addition, the growth in the assay on 786-0 renal was 87.2%; in the assay on DU-145 prostate, 86.2%; with K-562 leukemia, 45.4%; in the assay with MALME-3M melanoma, 92.3%; in the assay on MDA-MB-231 breast it was 66%; with RXF 393 renal it was 74.6%. Further, the growth in the assay with SF-268 CNS was 73.8%; with SF-295 CNS it was 93.4%; with SF-539 CNS, 93%; with UACC-257 melanoma, 104%; with M14 melanoma, 67.6%.

`C=C1C(=O)O[C@H]2[C@H]1CC/C(Cn1cc(-c3cc(C(F)(F)F)cc(C(F)(F)F)c3)nn1)=C\CC[C@@]1(C)O[C@@H]21`: the growth is -58.6% (active) in the assay with NCI-H23 lung; -54.5% (active) in the assay on NCI-H226 lung; -78.6% (active) in the assay with HOP-62 NSCLC; -59.2% (active) in the assay with NCI-H460 lung; -95.1% (active) with HOP-92 NSCLC; -76.7% (active) in the assay with NCI-H522 lung. For the same compound, the growth in the assay on A549/ATCC NSCLC is -85.3% (active); in the assay with 786-0 renal, -86.5% (active); in the assay with COLO 205 colon, -60.4% (active); in the assay on DU-145 prostate it was -90% (active); with K-562 leukemia it was -37.6% (active); with MALME-3M melanoma it was -88.5% (active). The growth in the assay with MDA-MB-231 breast was -75.7% (active); with RXF 393 renal, -90.9% (active); in the assay on SF-268 CNS, -78.7% (active); with SF-295 CNS, -67.4% (active); in the assay with SF-539 CNS it was -92.2% (active); with UACC-257 melanoma, -85.3% (active). In addition, in the assay with M14 melanoma, the growth was -70.3% (active).

The values are drawn from PubChem BioAssay (NCI).
